The record followed here is ChEMBL document CHEMBL5308504, “Tm Shift (DSF) assay results for EUbOPEN Chemogenomics Library” (2023).

Common to all, as to details: Compound concentration 20.0 uM, Protein concentration 2.0 uM, Result type QC Liability
Assay [1] deals with Tyrosine-protein kinase ABL1 (Homo sapiens) (UniProt P00519).
The target of assay [2] is Cyclin-dependent kinase 2 (Homo sapiens) (UniProt P24941).
Assay [3] deals with Casein kinase I isoform delta (Homo sapiens) (UniProt P48730).
Assay [4] addresses Glycogen synthase kinase-3 beta (Homo sapiens) (UniProt P49841).
In assay [5] the target is Mitogen-activated protein kinase 1 (Homo sapiens) (UniProt P28482).
For assay [6], the target named is T1, Aurora kinase A (Homo sapiens) (UniProt O14965).
T1 sequence (whole entry): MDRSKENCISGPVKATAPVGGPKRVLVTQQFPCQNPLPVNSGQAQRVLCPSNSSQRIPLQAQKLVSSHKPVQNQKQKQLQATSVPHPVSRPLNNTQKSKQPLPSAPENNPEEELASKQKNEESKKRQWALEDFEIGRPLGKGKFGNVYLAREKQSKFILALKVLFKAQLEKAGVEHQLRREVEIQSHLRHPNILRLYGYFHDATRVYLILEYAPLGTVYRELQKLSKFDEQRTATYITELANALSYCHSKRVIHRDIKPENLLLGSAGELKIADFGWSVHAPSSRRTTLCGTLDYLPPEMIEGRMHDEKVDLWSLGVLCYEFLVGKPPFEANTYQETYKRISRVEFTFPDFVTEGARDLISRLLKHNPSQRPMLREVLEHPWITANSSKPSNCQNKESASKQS

Molecules are shown by their SMILES.

Chain of Casein kinase I isoform delta (Homo sapiens) (P48730 whole entry, looked up, canonical isoform): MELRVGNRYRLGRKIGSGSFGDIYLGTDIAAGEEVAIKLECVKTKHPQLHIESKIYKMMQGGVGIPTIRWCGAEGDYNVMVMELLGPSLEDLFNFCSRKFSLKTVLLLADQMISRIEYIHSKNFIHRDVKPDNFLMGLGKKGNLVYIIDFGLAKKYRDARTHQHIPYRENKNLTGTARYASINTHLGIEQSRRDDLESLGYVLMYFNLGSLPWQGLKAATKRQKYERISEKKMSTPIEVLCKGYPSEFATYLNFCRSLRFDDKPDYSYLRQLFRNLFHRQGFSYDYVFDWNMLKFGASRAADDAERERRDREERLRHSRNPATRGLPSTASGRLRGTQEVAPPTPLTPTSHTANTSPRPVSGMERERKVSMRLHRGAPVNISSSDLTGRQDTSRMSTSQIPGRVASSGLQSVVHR
Chain of Tyrosine-protein kinase ABL1 (Homo sapiens) (P00519 whole entry): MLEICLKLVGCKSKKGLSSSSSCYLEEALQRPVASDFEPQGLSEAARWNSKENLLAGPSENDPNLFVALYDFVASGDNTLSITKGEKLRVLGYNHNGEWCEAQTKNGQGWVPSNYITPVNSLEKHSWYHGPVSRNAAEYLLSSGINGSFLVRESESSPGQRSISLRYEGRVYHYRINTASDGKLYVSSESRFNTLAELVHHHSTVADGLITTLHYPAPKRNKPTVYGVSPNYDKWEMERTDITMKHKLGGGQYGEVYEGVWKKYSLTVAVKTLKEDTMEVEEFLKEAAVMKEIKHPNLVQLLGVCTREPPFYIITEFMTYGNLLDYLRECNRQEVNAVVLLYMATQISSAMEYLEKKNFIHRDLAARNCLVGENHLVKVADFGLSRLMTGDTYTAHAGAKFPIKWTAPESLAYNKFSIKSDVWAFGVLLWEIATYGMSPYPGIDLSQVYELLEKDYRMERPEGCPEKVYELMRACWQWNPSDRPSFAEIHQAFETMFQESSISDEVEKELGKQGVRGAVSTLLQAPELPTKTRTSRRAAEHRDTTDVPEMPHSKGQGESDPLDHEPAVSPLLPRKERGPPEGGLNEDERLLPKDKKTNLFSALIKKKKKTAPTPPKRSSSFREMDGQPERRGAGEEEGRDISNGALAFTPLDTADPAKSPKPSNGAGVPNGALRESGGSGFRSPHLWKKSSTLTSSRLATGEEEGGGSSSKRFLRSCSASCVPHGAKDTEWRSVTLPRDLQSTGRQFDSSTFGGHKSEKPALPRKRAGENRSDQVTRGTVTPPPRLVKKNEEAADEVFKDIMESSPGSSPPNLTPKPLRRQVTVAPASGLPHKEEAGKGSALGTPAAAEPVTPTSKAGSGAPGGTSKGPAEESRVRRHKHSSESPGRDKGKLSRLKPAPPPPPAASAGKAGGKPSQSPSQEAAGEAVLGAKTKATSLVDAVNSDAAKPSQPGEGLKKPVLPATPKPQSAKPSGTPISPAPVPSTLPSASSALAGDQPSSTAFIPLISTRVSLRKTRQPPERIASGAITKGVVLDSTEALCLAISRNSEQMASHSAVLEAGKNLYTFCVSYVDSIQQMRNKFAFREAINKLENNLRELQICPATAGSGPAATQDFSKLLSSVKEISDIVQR
Chain of Glycogen synthase kinase-3 beta (Homo sapiens) (P49841 whole entry, looked up): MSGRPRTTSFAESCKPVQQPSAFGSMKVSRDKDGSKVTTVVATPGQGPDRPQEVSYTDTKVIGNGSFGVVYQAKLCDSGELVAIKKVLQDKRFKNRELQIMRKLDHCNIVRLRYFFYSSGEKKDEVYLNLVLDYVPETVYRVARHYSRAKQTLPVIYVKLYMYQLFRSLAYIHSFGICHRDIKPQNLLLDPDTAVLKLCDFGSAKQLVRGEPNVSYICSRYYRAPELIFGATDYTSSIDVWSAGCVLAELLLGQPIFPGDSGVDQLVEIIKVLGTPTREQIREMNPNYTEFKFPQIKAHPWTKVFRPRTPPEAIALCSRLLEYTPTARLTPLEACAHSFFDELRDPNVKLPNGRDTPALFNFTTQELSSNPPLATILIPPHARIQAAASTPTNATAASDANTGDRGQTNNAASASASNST
Chain of Mitogen-activated protein kinase 1 (Homo sapiens) (P28482 whole entry): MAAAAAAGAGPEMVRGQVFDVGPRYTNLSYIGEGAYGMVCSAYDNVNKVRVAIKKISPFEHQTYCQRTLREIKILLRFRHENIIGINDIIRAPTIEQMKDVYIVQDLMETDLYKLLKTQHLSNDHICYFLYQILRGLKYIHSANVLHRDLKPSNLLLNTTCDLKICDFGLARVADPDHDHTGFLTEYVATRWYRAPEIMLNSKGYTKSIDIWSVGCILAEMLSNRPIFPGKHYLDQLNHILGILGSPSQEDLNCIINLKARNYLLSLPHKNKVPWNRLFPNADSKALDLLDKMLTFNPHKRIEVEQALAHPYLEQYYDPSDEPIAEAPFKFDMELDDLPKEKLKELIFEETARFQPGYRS

The ΔTm is the shift of the melting midpoint relative to a reference. Consider `CS(=O)(=O)c1cc(C2(NC(=O)c3cncc4c3cnn4-c3ccc(F)cc3)CC2)ccn1`, for which the ΔTm in assay [1] was 0.11 °C; in assay [2], 0.77 °C; in assay [3] it was 0.73 °C; in assay [4] it was -0.04 °C; in assay [5], -0.47 °C; in assay [6] it was 0.05 °C.

Regarding `CP(C)(=O)c1ccc(CNC(=O)C2CCN(S(=O)(=O)c3cc(Cl)cc(Cl)c3)CC2)cc1`, the ΔTm is 0.74 °C in assay [1]; 0.5 °C in assay [2]; 0.35 °C in assay [3]; -0.16 °C in assay [4]; 0.45 °C in assay [5]; -0.19 °C in assay [6].

With `CN(C)c1ccc(-c2cc3ncccc3c(OCCCCO)n2)cc1`, the ΔTm came out at 5.68 °C in assay [1]; 0.73 °C in assay [2]; 1.32 °C in assay [3]; 0.13 °C in assay [4]; 0.3 °C in assay [5]; 8.85 °C in assay [6].

For the compound `CCO[C@H](COc1ccc(C(F)(F)F)cc1)CSc1ccc(OCC(=O)O)c(C)c1`, the ΔTm is 0.26 °C in assay [1]; 0.43 °C in assay [2]; 0.11 °C in assay [3]; -0.41 °C in assay [4]; 0.32 °C in assay [5]; -1.04 °C in assay [6].

As for `CNc1nc(Nc2ccc(C(=O)N3CCOCC3)cc2OC)ncc1Cl`, the ΔTm in assay [1] is 0.4 °C; in assay [2], 0.09 °C; in assay [3] it was -0.01 °C; in assay [4], -0.95 °C; in assay [5] it was 0.36 °C; in assay [6] it was 3.14 °C.

As to `Cn1cnc(Cn2ccc3ccc(CNCc4[nH]c5ccccc5c4[C@@H]4NC(=O)c5ccc(O)cc54)cc32)c1`, the ΔTm was 0.7 °C in assay [1]; 0.07 °C in assay [2]; 0.29 °C in assay [3]; -0.16 °C in assay [4]; 0.02 °C in assay [5]; 0.7 °C in assay [6].

Turning to `COc1ccc(Br)cc1S(=O)(=O)NC(=O)/C=C/c1cc(Cl)ccc1Cc1ccc2ccccc2c1`, the ΔTm in assay [1] was -0.6 °C; in assay [2], -1.22 °C; in assay [3] it was -6.17 °C; in assay [4] it was -2.44 °C; in assay [5] it was -4.21 °C; in assay [6], -3.37 °C.

With `O=C(Nc1cccc(C(F)(F)F)c1)c1cccc(-n2cc(-c3ccco3)nn2)c1`, the ΔTm was 0.46 °C in assay [1]; 0.62 °C in assay [2]; -5.13 °C in assay [3]; -7.24 °C in assay [4]; -10.6 °C in assay [5]; -2.64 °C in assay [6].

`CCn1c(CNC(=O)c2nc(Cl)cnc2N)[n+](CC)c2ccc(C(=O)N(C)CCN(C)C)cc21`: the ΔTm is 0.14 °C in assay [1]; 0.44 °C in assay [2]; 0.35 °C in assay [3]; -0.7 °C in assay [4]; 0.33 °C in assay [5]; -0.18 °C in assay [6].

With `Nc1ncnc2[nH]c(-c3ccccc3)nc12`, the ΔTm in assay [1] turned out to be 3.48 °C; in assay [2], 0.92 °C; in assay [3], 0.73 °C; in assay [4], 1.04 °C; in assay [5] it was 0.38 °C; in assay [6], 0.6 °C.

Consider `CCS(=O)(=O)Nc1cccc(Oc2cncc(Nc3ccc(I)cc3F)c2C(N)=O)c1`, for which the ΔTm in assay [1] was 0.95 °C; in assay [2], 0.72 °C; in assay [3], -0.53 °C; in assay [4], -0.71 °C; in assay [5], -2.21 °C; in assay [6], 1.45 °C.

As for `CC(C(=O)Nc1cc(C#N)ccc1CCCC(=O)O)c1ccc(F)c2ccccc12` (stereo not given), the ΔTm in assay [1] is 0.96 °C; in assay [2], 0.61 °C; in assay [3] it was 0.09 °C; in assay [4], 0.53 °C; in assay [5] it was -0.07 °C; in assay [6], -0.36 °C.

With `O=C(Nc1ccc(C(O)(C(F)(F)F)C(F)(F)F)cc1)c1ccc(C(F)(F)F)cc1`, the ΔTm in assay [1] is 0.76 °C; in assay [2], 1.61 °C; in assay [3] it was 1.47 °C; in assay [4] it was -0.34 °C; in assay [5] it was 0.19 °C; in assay [6], 0 °C.

`CSc1nc2c(c(=O)n(C)c(=O)n2C)n1C`: the ΔTm in assay [1] is 0.1 °C; in assay [2], 0.27 °C; in assay [3], 0.33 °C; in assay [4], -0.85 °C; in assay [5] it was 0.33 °C; in assay [6], -0.13 °C.

On to `Nc1ncc2c(n1)-c1c([nH]c3ccc(C4CC4)cc13)CCCC2`, for which the ΔTm is 0.19 °C in assay [1]; -0.43 °C in assay [2]; -0.06 °C in assay [3]; 2.09 °C in assay [4]; 0.41 °C in assay [5]; -0.12 °C in assay [6].

Take `CN1C(=O)c2c(nn(Cc3ccc(-c4cccc(F)n4)cc3)c2Nc2ccccc2)N2C1=N[C@@H]1CCC[C@@H]12`: the ΔTm was 0.4 °C in assay [1]; 0 °C in assay [2]; 0.16 °C in assay [3]; 3.99 °C in assay [4]; -0.56 °C in assay [5]; -0.49 °C in assay [6].

With `O=C1Nc2nc(-c3c(O)cccc3OCC3CC3)cc([C@@H]3CCCNC3)c2CO1`, the ΔTm in assay [1] is 0.61 °C; in assay [2], 2.37 °C; in assay [3], 2.04 °C; in assay [4], 1.54 °C; in assay [5], 1.1 °C; in assay [6], -0.03 °C.

For `CCC(C)(C)CC[C@H](NC(=O)N1CCOCC1)C(=O)NC1(C#N)CCN(C)CC1`, the ΔTm is -0.14 °C in assay [1]; 0.95 °C in assay [2]; 0.34 °C in assay [3]; 0.11 °C in assay [4]; 0.54 °C in assay [5]; 0.69 °C in assay [6].

Take `C[C@@H]1CCNC(=O)c2cc3ccc(C(=O)Nc4nc5ccccc5n4CCCN(C)C)cc3n21`: the ΔTm in assay [1] amounted to 1.4 °C; in assay [2] it was 0.73 °C; in assay [3], 2.87 °C; in assay [4], 0.5 °C; in assay [5] it was 0.36 °C; in assay [6] it was 3.79 °C.

Regarding `O=C(NCCN1CCOCC1)c1ccc2nn(CCOc3ccc(Cl)cc3)cc2c1`, the ΔTm is 0.88 °C in assay [1]; 0.59 °C in assay [2]; 0.35 °C in assay [3]; -0.24 °C in assay [4]; 0.56 °C in assay [5]; 0.05 °C in assay [6].

In the case of `CCCc1c(OCCCOc2ccc(OCC(=O)O)cc2)ccc(C(C)=O)c1O`, the ΔTm in assay [1] is 0.08 °C; in assay [2], -0.16 °C; in assay [3], 1.18 °C; in assay [4], -0.07 °C; in assay [5], -0.16 °C; in assay [6], -1.56 °C.

For the compound `Cc1nsc(Nc2cnc(C(F)(F)F)cn2)c1C(=O)Nc1ccc(O[C@H]2CCCN(CC(F)(F)F)C2)nc1`, the ΔTm was 0.72 °C in assay [1]; 1.68 °C in assay [2]; 0 °C in assay [3]; -3.09 °C in assay [4]; 0 °C in assay [5]; 2.24 °C in assay [6].

With `CNC(=O)COc1cc2cc(Nc3nc(N4CCC(C(=O)N(C)C)CC4)ncc3Cl)cc(OC)c2n(C)c1=O`, the ΔTm in assay [1] was -0.18 °C; in assay [2], -0.4 °C; in assay [3], 0.17 °C; in assay [4], -0.71 °C; in assay [5] it was 0.01 °C; in assay [6] it was -0.26 °C.

As to `CCCNc1ccc2ncc(-c3ccncc3)n2n1`, the ΔTm in assay [1] was 5.22 °C; in assay [2] it was 4.76 °C; in assay [3] it was 5.6 °C; in assay [4] it was 4.07 °C; in assay [5] it was 1.16 °C; in assay [6], 6.52 °C.

Regarding `COc1cc(-c2cn(C)c(=O)c3cnccc23)cc(OC)c1CN(C)C`, the shift in melting temperature (ΔTm) stood at 0.24 °C in assay [1]; 0.43 °C in assay [2]; 0.32 °C in assay [3]; 0.06 °C in assay [4]; 0.23 °C in assay [5]; 0.56 °C in assay [6].
